From PubChem BioAssay AID2205 (University of Pittsburgh Molecular Library Screening Center, 2009) come the findings set out here.

Hit rate of the full screen: of about 200,000 compounds, about 1,600 (0.8%) were called active. The sample holds actives, similar compounds and a random draw of the others, so the mix is not that of the screen.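 The calls were made as follows: active = plate Z-score above 3 for both tubulin-high and condensed-nucleus cell shares, with cell loss under 80%, at 10 µM; inactive = the rest, inconclusive results apart.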

This test is described as follows: tubulin staining increase by stabilizing compounds – imaging, high-content imaging, primary screen (AID 2205).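 As to % tubulin-high responders: anti alpha tubulin signal scored within the nucleus-defined area of each cell.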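 As to toxicity: 0% = mean cell density of plate MIN control wells and 100% = no cells.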 As to conditions: HeLa tubulin immunostaining HCS, 24 h, at 10 µM; % Hoechst-high responders: measured here: nuclear condensation Hoechst responders, stronger effect = higher value, share of cells brighter than vehicle mean+2SD; % tubulin-high responders: stronger effect = higher value, share of cells brighter than vehicle mean+2SD; toxicity: measured here: cytotoxicity by cell density.
On to `CCc1ccc(-n2c(=S)sc3c(=O)n(-c4ccccc4OC)c(=S)[nH]c32)cc1`, for which the % Hoechst-high responders amounted to 2.26%, the % tubulin-high responders is 4.15% (inactive) and the toxicity is 6.79%.

With `CSc1ccc(/C=N\NC(=O)CC(=O)NC(C)C)cc1`, the % Hoechst-high responders was determined as 1.95%, the % tubulin-high responders was 3.08% (inactive) and the toxicity turned out to be 8.56%.

For `Cc1nn(CC2CC2)c(=O)n1N(C)c1ncc(C(F)(F)F)cc1Cl`, the % Hoechst-high responders stood at 3.3%, the % tubulin-high responders was 5.71% (inactive) and the toxicity came to 3.78%.

With `COc1ccc(CN(C)C(C)C(=O)NC2CCCc3ccccc32)cc1` (stereo unspecified), the % Hoechst-high responders worked out at 4.92%, the % tubulin-high responders is 11.4% (active) and the toxicity is 14%.

`CCOC(=O)c1ccccc1NS(=O)(=O)c1ccc(OC)cc1`: the % Hoechst-high responders amounted to 15.7%, the % tubulin-high responders was 39.6% (active) and the toxicity was 61.3%.

Turning to `Cc1cc(-c2csc(N)n2)c(C)n1Cc1ccccc1`, the % Hoechst-high responders turned out to be 3.06%, the % tubulin-high responders is 0.459% (inactive) and the toxicity was 7.95%.

Take `CCc1ccc2c(c1)C(c1ccc([N+](=O)[O-])cc1)=NNC(c1ccccc1)=N2`: the % Hoechst-high responders was 3.31%, the % tubulin-high responders is 2.17% (inactive) and the toxicity came to 4.07%.

Take `CCOc1ccc(C2c3[nH]c4ccccc4c3CCN2Cc2cn(CC)nc2C)cc1` (stereo unspecified): the % Hoechst-high responders was found to be 3.06%, the % tubulin-high responders is 2.78% (inactive) and the toxicity is 2.13%.

As to `Cc1cc(C)n(-c2cc(Oc3ccccc3)ncn2)n1`, the % Hoechst-high responders stood at 0.881%, the % tubulin-high responders is 1.4% (inactive) and the toxicity worked out at 3.38%.

`CCCCc1cc2c(s1)CCCC/C2=N/O`: the % Hoechst-high responders is 1.99%, the % tubulin-high responders was 5.07% (inactive) and the toxicity was 0.0044%.

On to `COc1cccc(CN(C)CC(=O)Nc2sc3c(c2C#N)CCC3)c1`, for which the % Hoechst-high responders is 1.26%, the % tubulin-high responders was 3.67% (inactive) and the toxicity worked out at 4.57%.

For `O=C(CSc1ccc2nnc(-c3ccccc3)n2n1)N1CCCc2ccccc21`, the % Hoechst-high responders came to 4.1%, the % tubulin-high responders is 2.62% (inactive) and the toxicity stood at 12.3%.

On to `O=C(c1cc(=O)c2ccccc2o1)N1CCN(c2ccccc2)CC1`, for which the % Hoechst-high responders came out at 2.26%, the % tubulin-high responders was 4.68% (inactive) and the toxicity amounted to 10.7%.

`COc1ccc(OC)c(Nc2nc(-c3ccc(O)c(O)c3)cs2)c1`: the % Hoechst-high responders was 33.9%, the % tubulin-high responders is 34% (active) and the toxicity came out at 37%.

On to `Nc1c(C(=O)O)cnn1-c1ccccc1`, for which the % Hoechst-high responders is 1.87%, the % tubulin-high responders was 1.93% (inactive) and the toxicity is 3.6%.

Regarding `CCN(CC)S(=O)(=O)c1ccc(N(C)CCc2ccc(OC)c(OC)c2)nc1`, the % Hoechst-high responders came to 1.73%, the % tubulin-high responders is 5.42% (inactive) and the toxicity was determined as 7.66%.

For the compound `Nc1ccc(Nc2ccccc2)cc1`, the % Hoechst-high responders stood at 2.02%, the % tubulin-high responders is 3.57% (inactive) and the toxicity stood at 3.51%.

Consider `COc1ccccc1N1CC(O)=C(c2nc3ccccc3s2)C1=N`, for which the % Hoechst-high responders was 9.29%, the % tubulin-high responders is 17.8% (active) and the toxicity was found to be 14.3%.

With `CCOc1ccc(Br)cc1S(=O)(=O)Nc1ccc(C(=O)OC(C)C(=O)N(C)c2ccccc2)cc1` (stereo unspecified), the % Hoechst-high responders was 0.626%, the % tubulin-high responders is 6.66% (inactive) and the toxicity was found to be 0.658%.

Take `CCOc1cccc(-c2nnc3sc(COc4ccc(OC)cc4)nn23)c1`: the % Hoechst-high responders is 1.53%, the % tubulin-high responders was 1.43% (inactive) and the toxicity was 2.39%.

On to `CCC(=O)/C(=C(/O)c1ccccc1)c1nc2ccccc2[nH]1`, for which the % Hoechst-high responders worked out at 1.47%, the % tubulin-high responders is 1.53% (inactive) and the toxicity amounted to 1.79%.

`COc1cccc(NC(=O)c2ccc(S(=O)(=O)N(C)C)cc2)c1`: the % Hoechst-high responders was 1.38%, the % tubulin-high responders is 3.01% (inactive) and the toxicity was found to be 1.8%.

Consider `O=c1[nH]c(N2CCN(Cc3ccc4c(c3)OCO4)CC2)nc2c1CCCC2`, for which the % Hoechst-high responders worked out at 3.51%, the % tubulin-high responders was 5.89% (inactive) and the toxicity is 3.65%.

On to `COc1ccc(/C=C/C(=O)OCC(=O)Nc2cccc(Oc3ccccc3)c2)c(OC)c1`, for which the % Hoechst-high responders came to 4.35%, the % tubulin-high responders was 1.52% (inactive) and the toxicity turned out to be 2.38%.

As for `Cc1cccc(OCCCC(=O)Nc2ccc(S(=O)(=O)N3CCCC3)cc2)c1`, the % Hoechst-high responders came to 2.42%, the % tubulin-high responders is 3.34% (inactive) and the toxicity is 1.31%.

With `CC1CCN(c2ccc([N+](=O)[O-])cc2C(N)=O)CC1`, the % Hoechst-high responders came out at 1.09%, the % tubulin-high responders is 5.37% (inactive) and the toxicity is 13%.

Consider `Cc1nnc(NC(=O)CSc2nccn2-c2cccc(C)c2C)s1`, for which the % Hoechst-high responders worked out at 21%, the % tubulin-high responders is 19.7% (active) and the toxicity stood at 64.4%.

On to `O=C(N/N=C/c1coc2ccccc2c1=O)c1cc2ccccc2o1`, for which the % Hoechst-high responders was 2.07%, the % tubulin-high responders was 3.76% (inactive) and the toxicity came to 5.72%.

Take `CCN1/C(=C/c2ccc3ccc(C)cc3[n+]2CC)Sc2ccccc21`: the % Hoechst-high responders turned out to be 2.38%, the % tubulin-high responders was 4.83% (inactive) and the toxicity worked out at 9.09%.

On to `CCC1=C(C(=O)OC)C(c2cc(OC)ccc2OC)C(C#N)=C(N)O1` (stereo unspecified), for which the % Hoechst-high responders was 3.6%, the % tubulin-high responders was 3.6% (inactive) and the toxicity is 4.77%.

For `Cc1cc2cc3c(cc2nc1SCC(=O)Nc1c(C)cccc1C)CCC3`, the % Hoechst-high responders worked out at 34.5%, the % tubulin-high responders was 47% (active) and the toxicity is 36.2%.

On to `O=C(CN1CCC(O)(c2ccccc2)CC1)Nc1ccc2c(c1)OCCO2`, for which the % Hoechst-high responders was found to be 1.61%, the % tubulin-high responders was 5.34% (inactive) and the toxicity was found to be 10.9%.

For `Cc1ccc(CNC(=O)CCNS(=O)(=O)c2ccc(Br)s2)cc1`, the % Hoechst-high responders was found to be 2.82%, the % tubulin-high responders was 2.88% (inactive) and the toxicity was 3.85%.

As for `O=[N+]([O-])c1ccc(C=Nc2ccc(Cl)cc2Cl)s1`, the % Hoechst-high responders turned out to be 9.57%, the % tubulin-high responders is 11.5% (active) and the toxicity was 16%.

In the case of `Cn1cnnc1SCC(=O)Nc1ccc(N2CCOCC2)cc1`, the % Hoechst-high responders came to 3.45%, the % tubulin-high responders was 1.73% (inactive) and the toxicity worked out at 7.15%.

`O=C(N/N=C/c1ccc(OCC2COCCO2)cc1)c1ccc(Br)cc1` (stereo unspecified): the % Hoechst-high responders is 1.72%, the % tubulin-high responders is 2.47% (inactive) and the toxicity amounted to 8.95%.

With `COC(=O)C1=C(Nc2ccc(OC)cc2)C=C(C)C(C(=O)OC)C1c1ccc(C)cc1` (stereo unspecified), the % Hoechst-high responders was determined as 1.91%, the % tubulin-high responders was 2.3% (inactive) and the toxicity stood at 12.1%.
